# NF-kB neuron act: activators of NF-kB expression in neurons, primary screen, cell-based, HTS; human neuronal cells, NF-kB reporter expression; stronger effect = higher value; fold change at 12.5 µM; 190,000 compounds, 1.6% hits; AID 1239, 2008; in the data active = fold change above about 3.3
# ssDAF12 agonist: S. stercoralis DAF-12 nuclear receptor activators, primary screen, cell-based, luminescence, HEK293, GRIP1 co-expression, lit1-tk-luc. Nuclear hormone receptor DAF-12 (Strongyloides stercoralis). AID 652126, 2013. HEK293 ssDAF-12/GRIP1 lit1-tk-luc reporter; % of 3 µM dafachronic acid response. activation, % at 6.8 µM. 370,000 compounds, 1% hits;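 active = activation above the mean over all tested compounds plus 3 SD, cut at about 0.9% in these data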;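 also: 0% = DMSO-only wells and 100% = 3 µM delta7-dafachronic acid wells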
# hcDAF12 agonist: H. contortus DAF-12 nuclear receptor activators, primary screen, cell-based, luminescence, HEK293, lit1-tk-luc reporter | activation, % at 6.8 µM | HEK293 hcDAF-12 lit1-tk-luc reporter; 0% DMSO, 100% Δ7-dafachronic acid | 370,000 compounds, 1.4% hits;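 active = activation above the mean of all tested compounds plus 3 SD, cut at about 5.5% in these data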;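 also: 100% = response to 3 µM Δ7-dafachronic acid high control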
# APP 5'UTR act: activators of APP 5'UTR luciferase reporter, primary screen, SH-SY5Y cells; SH-SY5Y APP 5'UTR luciferase reporter, luminescence; zero percent = DMSO vehicle wells; activation, % at 2 µM; 190,000 compounds, 1% hits;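 active = activation above a set limit, based on mean plus 3 SD of controls, cut at about 140% in these data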
# hgDAF12 agonist: H. glycines DAF-12 receptor agonists, primary screen, cell-based, luminescence, HEK293, GAL4 fusion, UAS-luciferase | Nuclear hormone receptor DAF-12 (Heterodera glycines), GAL4 fusion | HEK293 GAL4-hgDAF12 UAS-luciferase reporter, agonist luminescence; normalized to butyrate control | activation, % at 6.8 µM | 370,000 compounds, 1.8% hits | AID 687014, 2013;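 active = activation above a cutoff set at the mean of all screened compounds plus 3 SD, cut at about 10% in these data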;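 also: 0% = DMSO wells and 100% = sodium butyrate wells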
# * marks the source's active call; other numbers are inactive results; nt = no result shown. This is a sample that favours compounds with a hit; in the whole collection about 3.4% have one here.
SMILES,NF-kB neuron act,ssDAF12 agonist,hcDAF12 agonist,APP 5'UTR act,hgDAF12 agonist
CC(C)(C)N(Cc1cn(CC2CCCCC2)nn1)S(=O)(=O)c1ccc(F)cc1Br,nt,-2,-1,nt,1
Cc1cccc2sc(NNC(=O)c3cc(=O)c4ccccc4o3)nc12,1.3,1.4*,6.0*,10,4
CC(=O)N1CCCN(S(=O)(=O)c2ccc3c(c2)oc(=O)n3C)CC1,nt,-1,0,nt,1
Cc1cc(C)cc(OCC(C)CN2CCC(C(O)(c3ccccc3)c3ccccc3)CC2)c1 (centres undefined),nt,0,-2,nt,-1
COc1ccc(CC(=O)Nc2cc3oc4ccccc4c3cc2OC)cc1,1.4,0,0,81,12*
COc1ccc(CN(CCN2CCOCC2)C(=O)c2cccc(F)c2)cc1OC,nt,-1,-3,nt,0
O=C(Nc1cccc(F)c1)O[C@@H]1CC[C@@]23CCCN2C(=O)CCC[C@H]3C1,nt,-2,-1,nt,0
COc1ccc(S(=O)(=O)N2c3cc(Cl)ccc3Oc3nc4ccccc4nc32)cc1,3.6*,-1,1,17,3
Cc1nn(Cc2ccccc2)c(Cl)c1C(=O)NCCc1ccccc1,4.3*,1,2,91,11*
CC(NC(=O)c1c(O)c2ccccc2n(C)c1=O)c1ccccc1 (centres undefined),nt,0,6.0*,nt,5
O=C(OC12CCCN(C1)/C(=C/c1ccncc1)C2)c1ccccc1 (centres undefined),nt,-2,-5,nt,-5
C[C@@H](N)C(=O)Nc1ccc(Cl)cc1C(=O)c1ccc[nH]1,nt,-2,-3,nt,-2
O=C(NCc1cccnc1)c1ccc([N+](=O)[O-])o1,5.3*,-1,0,-7,-2
S=C(Nc1ccc(Br)cc1)OC1CCC12CCC(c1ccccc1)CC2 (centres undefined),nt,0,1,nt,0
Cc1ccc2nc(N3CCN(C(=O)c4ccc(F)cc4)CC3)c(C#N)cc2c1,nt,-1,1,nt,-1
COc1ccc(C2CC(c3ccc4ccccc4c3)=NN2C(=O)CNC2CCCCC2)cc1 (centres undefined),0.96,-2,0,-1,4
Nc1nc(-c2ccc(Cl)cc2)nnc1-c1ccc(Br)cc1,3.8*,-1,1,194*,8
C/C(=N\O)c1ccc2c3c([nH]c2c1)CCCC3,1.9,-1,-1,62,11*
Cc1ccc(O)c(NC(=O)CCC2CCCCC2)c1,4.1*,0,-1,64,5
COc1cccc(CN2CCN(Cc3[nH]c4ccccc4c3C)CC2CCO)c1 (centres undefined),0.87,-1,4,8,0
NC(=O)CSc1nc(C2CC2)nc2sc3c(c12)CCCC3,3.8*,-1,2,140*,12*
COc1cccc(Nc2nc(-c3ccc(O)cc3)cs2)c1,3.9*,-1,1,34,6
S=c1nc(-c2ccccc2)oc2c1CCCC2,4*,0,4,76,3
Fc1ccccc1CSc1nc2ccccc2[nH]1,10*,0,5,198*,12*
COc1cc2cnc(-c3ccsc3)cc2cc1OC,nt,0,2,nt,1
SMILES,NF-kB neuron act,ssDAF12 agonist,hcDAF12 agonist,APP 5'UTR act,hgDAF12 agonist
COc1ccc(NC(=O)c2oc3ccccc3c2NC(=O)C2CC2)cc1,1.2,-2,-1,5,-1
CCCCNC(=O)C[C@H]1C[C@@]2(C(=O)OCC)CCCC3=C2N(CCC3)C1=O,nt,-1,1,nt,-1
O=C(NCCc1ccccc1F)c1cc2ccccn2n1,nt,1,4,nt,13*
Cc1cc([N+](=O)[O-])ccc1NC(=O)/C=C/c1cccs1,2.1,-1,-1,43,12*
COC(=O)c1sccc1NC(=O)c1csc(C)c1,0.96,1.0*,3,1,1
C[C@@H]1OC(C2CCCCC2)N(C)[C@H]2C[C@H]3c4[nH]c5cccc(-c6ccccc6)c5c4CCN3C[C@@H]12 (some centres undefined),nt,-1,0,nt,0
CCOc1ccc(C(=O)Nc2ncccc2Cl)cc1,2.5,0,2,43,11*
Nn1c(SCC(=O)Nc2nccs2)nnc1-c1cc(-c2ccccc2)n[nH]1,nt,-1,3,nt,11*
Cc1cc(NC(=O)CN2CC(C)OC(C)C2)n(-c2nc3ccccc3s2)n1 (centres undefined),1.3,nt,nt,-15,nt
Cc1cccn2cc(-c3cccc(NC(=O)c4cccs4)c3)nc12,1.1,-2,-1,31,3
COCCNC(=O)COC(=O)CSCc1nc2ccccc2s1,1.1,0,5.8*,2,2
CCOC(=O)C1CCN(C(=O)C2(NC(=O)NC3CCCCC3)CCCCC2)CC1,1.3,-1,-2,-19,0
Cc1ccc2[nH]c3c(c2c1)CCC3=O,1.2,-1,-2,7,1
COc1ccc(/C=N/Nc2ncc(-c3ccccc3)cn2)c(OC)c1,0.67,-2,-2,-1,-1
CCN(CC)CCn1c2c(c(SCC(=O)Nc3nc4ccccc4s3)nc1=O)CCC2,nt,0,5.8*,nt,8
Cc1cc(C)cc(C(=O)NC(=S)Nc2ccc3c(c2)OCCO3)c1,2.5,-1,0,98,6
COc1ccc(-c2cc3c(=O)n(CC(=O)Nc4ccc(Cl)cc4)nc(C)n3n2)cc1,nt,-1,6.4*,nt,1
COc1cccc(OC(C)CCN2CCC(C(O)(c3ccccc3)c3ccccc3)CC2)c1 (centres undefined),nt,0.9*,3,nt,1
Cc1cc(C)cc(NC(=O)OC2CCC23CCCCC3)c1 (centres undefined),nt,-1,1,nt,2
O=c1c2c(-c3ccccc3)csc2nc2n1CCC2,1.1,-1,-1,-9,-2
CCN1CCN(Cc2ccc(OCc3ccccc3)cc2)CC1,1.8,-1,3,91,13*
Cn1c(=O)c(C(=O)Nc2ccccc2S(N)(=O)=O)c(O)c2ccccc21,nt,0,3,nt,7
COC(=O)[C@]12C[C@H](CC(=O)NCc3ccccc3)C(=O)N(Cc3ccc(Cl)cc3Cl)C1=C[C@H](C(C)C)O[C@@H]2C1CC1,nt,-1,-3,nt,5
CC1CCCC/C1=N\NC(=S)Nc1ccccc1 (centres undefined),1.4,0,1,175*,6
O=c1c2ccccc2nc2sc(Nc3ccc(F)cc3)nn12,nt,0,3,nt,6

# High-throughput results (PubChem)
